This is a sample that favours compounds with a hit; in the whole collection about 0.5% have one here.
ERK EGF block – EGF-driven ERK pathway inhibition. HEK293-V1b, EGF-stimulated phospho-ERK AlphaScreen. Potency, µM (highest dose often 11.5 µM), for the others: at the top dose activity change, negative = inhibition, most hits filed as inhibitors. actives 0.41% (n = 130,000);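 also: potency is read from the fitted curve at half-maximal effect; plate controls were stimulated vehicle wells for no effect and unstimulated vehicle basal for full effect; nearly all actives have a fitted effect of over 55% in size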
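HEK293 cells stably expressing V1b receptor, serum-reduced (1% FBS) overnight, pretreated 30 min with compound, then stimulated 5 min with 25 nM EGF; phospho-ERK detected by AlphaScreen SureFire. AC50 from Hill fits, normalized to DMSO and EGF.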
GoLoco inh red – RGS12 GoLoco-Gai1 interaction inhibition. P63096. Gai1:RGS12 GoLoco peptide FP, rhodamine, 10 min. Potency, µM (series often up to 61.6 µM), for the others: at the highest dose activity, negative = inhibition, usual class: inhibitors. actives 0.44% (n = 230,000). AID 880; active = well fitted inhibition curve with a large enough effect, not every such curve was filed as active; inactive = no such curve, though single readings can be large or run the other way; also: potency is read from the fitted curve at half-maximal effect; % is scaled to controls: 0 for no effect and ±100 for the full control effect; nearly all actives have a fitted effect of over 30% in size
Target sequence (P63096 whole entry, looked up): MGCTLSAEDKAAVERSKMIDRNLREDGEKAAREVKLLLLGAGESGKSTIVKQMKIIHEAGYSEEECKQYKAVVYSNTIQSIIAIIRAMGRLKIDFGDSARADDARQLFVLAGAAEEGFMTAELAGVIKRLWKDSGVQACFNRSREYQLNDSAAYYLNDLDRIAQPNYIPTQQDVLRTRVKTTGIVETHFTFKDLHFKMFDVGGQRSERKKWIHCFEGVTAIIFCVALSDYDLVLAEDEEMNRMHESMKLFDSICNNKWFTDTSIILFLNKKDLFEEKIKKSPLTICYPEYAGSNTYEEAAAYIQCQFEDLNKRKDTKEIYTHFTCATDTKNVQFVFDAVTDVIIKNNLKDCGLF
CBFb-RUNX1 inh – inhibitors of human CBF-beta and RUNX1 interaction | Q01196+Q13951 | AlphaScreen CBFb-His/RUNX1-biotin binding, biochemical | Potency, µM (series often up to 59.8 µM), without a hit: at the top dose activity, negative = inhibition, most hits filed as inhibitors | 230,000 tested, under 10 active | AID 1477; also: % of control where 0% means no effect
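CBF-beta (His) and RUNX1 (biotin), 30 nM each; 20 min preassociation; + compound, 15 min; + beads 50 ng each (Ni, streptavidin), 90 min; RT; AlphaScreen read.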
Numbers without * were called inactive; ? = inconclusive; / = no result given; [ ] = remark or other dose. Unless noted, calls follow the shape of the dose curve; as a rule, active = well fitted curve in the direction sought with a large enough effect; inconclusive = small, poorly fitted or top-dose-only effect, or another doubt; inactive = no such curve, though single readings can be large; an effect the other way counts as inactive or inconclusive.

SMILES	ERK EGF block	GoLoco inh red	CBFb-RUNX1 inh
COC(C(C)/C=C/CC(=O)OCCCc1ccccc1)C1CCCCC1 (stereo unspecified)	/	/	-3.8%[13.1 µM]
COc1ccc(N=C2NC(=O)S/C2=C\c2ccc(N(C)C)cc2)cc1	/	-96.2%	-5.4%
O=C(Nc1ccc(O)cc1)C1CC=CCC1 (stereo unspecified)	/	25.1µM*	-8.1%
O=c1cc(-c2ccc(O)cc2)oc2cc(O[C@@H]3O[C@H](CO)[C@H](O)[C@H](O)[C@H]3O)cc(O)c12	/	/	18.7%
CCN(CC)S(=O)(=O)c1ccc(Cl)c(NC(=O)COC(=O)c2ccc(O)cc2)c1	28.2µM*	5.1%	1.4%
c1cnc2c(-c3nccc4c3[nH]c3ccccc34)cccc2c1	-7.0%	-1.6%	-12.8%
O=C1c2cccc(O)c2C(=O)c2c(O[C@@H]3O[C@H](CO)[C@@H](O)[C@H](O)[C@@H]3O)cccc21	/	-10.2%[14.2 µM]	/
O=C(c1cc(C(F)(F)F)cc(C(F)(F)F)c1)N1CCC2(CC1)CCN(c1ccccn1)CC2	13.8%	8.0%	/
COc1ccc(/C=C/c2ccccc2)cc1C1C2C=CCCC2(C)C(=O)N1Cc1ccccc1 (stereo unspecified)	/	/	9.1%
CCOc1ccc(NC(=O)C2C3CC/C=C\CCC32)cc1 (stereo unspecified)	-2.9%[57.5 µM]	0.7%	19.9%
CCN1C(C)=C(C(=O)OC)C(c2ccccc2)N2C(=O)[C@](O)(C(=O)OC)CC(C(C)=O)=C12 (stereo partly specified)	/	/	10.1%[13.1 µM]
COc1ccc(SCC(CC(C)C)N2CCN(CCc3ccccc3)CCC2=O)cc1 (stereo unspecified)	/	/	7.9%
COc1cc2ncnc(NCc3cccs3)c2cc1OC	2.51µM*	20.8%	0.2%
CN(C)S(=O)(=O)c1ccc(Cl)c(NC(=O)COC(=O)c2ccc(O)cc2)c1	?	5.0%	7.5%
O=[N+]([O-])c1cc(-n2cccc2)ccc1N1CCOCC1	28.2µM*	15.9%	?
CN(C)/C=C1\C=C2C(=O)c3ccccc3N2C1=O	1.7%[57.5 µM]	12.6µM*	-0.1%
O=C1C=CC2(OCCCO2)C(Br)=C1CO	7.4%	-3.3%	10.2%
O=C1CC(c2ccccc2Cl)CC(O)=C1C=Nc1ccccc1 (stereo unspecified)	?	4.8%	-1.1%
COc1cccc(/C=N/Nc2nc(Nc3ccccc3)nc(-n3nc(C)cc3C)n2)c1O	/	5.4%	?
COc1ccc(C2=CC3=C(Br)C(=O)C(C)(OC(=O)CCc4ccccc4)C(=O)C3=CO2)cc1 (stereo unspecified)	6.5%	10.2%	-13.9%
COc1ccc(-c2ccc(N(C)C)cc2)cc1C1C2C=CCC(C)C2C(=O)N1Cc1ccccc1 (stereo unspecified)	/	/	-23.2%
CC(=O)Nc1ccc2c(c1)/C(=C/c1ccc([N+](C)(C)C)cc1)c1ccccc1-2	/	-3.0%[14.2 µM]	/
COc1ccc(N=Nc2nc3cc(Br)c(Br)cc3n2C)c(OC)c1	7.1%	1.58µM*	-1.9%
O=C1c2ccccc2C(=O)c2c(O)c(O)cc(O)c21	?	6.7%	/
O=C(CSCc1ccccc1Br)N/N=C/c1ccc(OCC(=O)N2CCCCC2)cc1	/	/	-1.8%
SMILES	ERK EGF block	GoLoco inh red	CBFb-RUNX1 inh
COc1ccc(/C=N\Nc2ccc([N+](=O)[O-])cc2[N+](=O)[O-])c(C(=O)O)c1OC	?	1.6%	3.7%
Cc1cc(C)c(Nc2cc(S(=O)(=O)O)c(N)c3c2C(=O)c2ccccc2C3=O)c(C)c1	22.4µM*	6.3%	/
CCC[C@H]1C[C@H](C(=O)N[C@@H]([C@H]2O[C@@H](SC)[C@@H](O)[C@@H](O)[C@@H]2O)[C@H](C)Cl)N(C)C1	-3.7%[25.7 µM]	7.8%[21.6 µM]	9.6%[21.7 µM]
NCCC[C@@H](CC(=O)N[C@@H]1CCNC[C@H]1C(=O)N[C@H](CC(=O)N[C@@H](CCC(=O)O)CC(=O)O)Cc1ccccc1)NC(=O)C[C@H](Cc1c[nH]c2ccccc12)NC(=O)[C@@H]1CCCC[C@H]1N	-2.7%	20µM*	-0.7%
COc1ccccc1/C=C/C(=O)/C=C/c1ccccc1O	35.5µM*	7.9%	2.0%
COc1ccc(C(=O)n2nc(-c3ccccc3)nc2SC)cc1	/	2.2%	0.4%
c1cc2c(cc1C1CCCCC1)c1c3n2CCN[C@H]3CCC1	8.4%	0.5%	4.3%[21.7 µM]
COC1(C)CC2C(CC1OC(=O)c1cc([N+](=O)[O-])cc([N+](=O)[O-])c1)C2(C)C (stereo unspecified)	25.1µM*	-10.5%	-22.5%
O=C1NC(=O)C(Cc2ccc(OCCN3COc4ccccc4C3=O)cc2)S1 (stereo unspecified)	/	/	6.1%
O=C(CSc1nnc(-c2ccco2)n1-c1ccccc1)NCc1ccco1	/	-3.6%	-2.0%
COCCCNc1c2c3c(cccc3[nH]c1=O)C(=O)c1ccccc1-2	/	4.47µM*	?
CC(C)C(=O)NC(=S)/C=C1/N(C)c2ccccc2C1(C)C	?	180.5%	-61.4%
COc1cccc(CNc2ncnc3cc(OC)c(OC)cc23)c1	/	0.4%	3.8%
O=C(O)CCC/C=C\C/C=C\C=C\[C@@H](O)C/C=C\CCCCCO	-8.3%	4.8%	6.3%
CC#CC(C)C(OCOC)C(CC(C)Cc1cc(Br)cc(OCc2ccccc2)c1OC)OC (stereo unspecified)	/	/	-18.4%[13.1 µM]
CC(COc1ccc(/C=C/c2ccccc2)cc1)[N+](C)(C)C (stereo unspecified)	7.3%	10µM*	5.1%
COC(=O)C1CSc2[nH]c(=O)sc2C1c1ccc(O)c(OC)c1 (stereo unspecified)	/	20µM*	-2.0%
CCCCCCC1=Cc2cc(OC)c(OC)cc2C(CC(=O)/C=C/OC)O1 (stereo unspecified)	/	/	1.6%[13.1 µM]
CCC(C)Nc1ccc(NC(C)CC)cc1 (stereo unspecified)	/	31.6µM*	?
CCc1ccc(-c2cc(C(=O)N/N=C/c3c[nH]c4ccccc34)[nH]n2)cc1	-0.8%	6.6%	-17.9%
C[n+]1ccc(/C=C/c2ccc(Br)cc2)cc1	/	20µM*	3.0%
CC(C)OCC1CO1 (stereo unspecified)	/	25.1µM*	7.5%[21.7 µM]
CC(=O)OC(C(=O)c1ccccc1)c1ccccc1 (stereo unspecified)	/	15.8µM*	6.8%[21.7 µM]
O=C(O)c1cccc2c1C(=O)c1ccccc1C2=O	8.0%	2.2%	25.5%
O=C1C[C@H](c2ccccc2Cl)N1S(=O)(=O)c1ccccc1[N+](=O)[O-]	/	/	1.8%
C=CCSSSCC=C	-17.8%	1.9%	-11.2%
COc1ccc(N2CCN(C(=O)c3ccncc3)CC2)cc1	/	1.1%	3.1%
CC[N+]1(C)C2CCC1CC(OC(=O)[C@H]1CCC(C(=O)OC3CC4CCC(C3)[N+]4(C)CC)(c3ccccc3)c3ccccc31)C2 (stereo partly specified)	/	24.5%	9.9%

High-throughput results deposited in PubChem BioAssay by National Center for Advancing Translational Sciences (NCATS).
